The values below come from article PMC7862700, “An all-to-all approach to the identification of sequence-specific readers for epigenetic DNA modifications on cytosine”.

Holding throughout (assay): DAPPL (digital affinity profiling via proximity ligation, sequencing); 10 mM Tris-HCl pH 7.5, 50 mM NaCl, 1 mM DTT, 4% glycerol, room temperature, 30 min; GST-TFs on glutathione beads, 16-mer random dsDNA library, 0.1% formaldehyde crosslink after washing; high values mean tight binding
Experiment [1] concerns the target T1, FLI1 (Homo sapiens, UniProt Q01543 1-452).
T1 sequence: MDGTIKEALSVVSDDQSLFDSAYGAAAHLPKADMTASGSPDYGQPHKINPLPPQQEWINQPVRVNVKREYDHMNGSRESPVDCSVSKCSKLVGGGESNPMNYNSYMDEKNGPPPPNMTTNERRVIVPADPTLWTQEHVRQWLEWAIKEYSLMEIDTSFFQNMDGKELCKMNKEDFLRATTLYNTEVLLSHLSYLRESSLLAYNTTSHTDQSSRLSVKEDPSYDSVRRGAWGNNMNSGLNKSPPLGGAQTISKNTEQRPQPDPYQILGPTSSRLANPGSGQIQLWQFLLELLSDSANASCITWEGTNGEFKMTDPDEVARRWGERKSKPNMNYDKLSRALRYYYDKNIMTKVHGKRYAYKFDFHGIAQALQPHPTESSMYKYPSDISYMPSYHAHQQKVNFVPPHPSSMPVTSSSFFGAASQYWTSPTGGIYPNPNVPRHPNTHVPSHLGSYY
To be noted: protein: recombinant; tags: N-terminal GST; dsDNA, one strand shown. A digest of the protocol:
(§1)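 Yeast served to express human transcription factors as GST fusions, which were then captured on glutathione beads and labelled with DNA barcodes. Pooled with a tag-only sample, they were incubated with 200 nmole of a 16-mer random double-stranded DNA library for 30 min at room temperature in Tris/NaCl/DTT/glycerol buffer, washed, crosslinked with 0.1% formaldehyde, ligated by proximity, amplified by PCR and sequenced. Dividing each hexamer's read frequency for a factor by its frequency for the tag-only sample gives the binding signal.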

The target of experiment [2] is T2, ELK1 (Homo sapiens, UniProt P19419 1-428).
T2 sequence: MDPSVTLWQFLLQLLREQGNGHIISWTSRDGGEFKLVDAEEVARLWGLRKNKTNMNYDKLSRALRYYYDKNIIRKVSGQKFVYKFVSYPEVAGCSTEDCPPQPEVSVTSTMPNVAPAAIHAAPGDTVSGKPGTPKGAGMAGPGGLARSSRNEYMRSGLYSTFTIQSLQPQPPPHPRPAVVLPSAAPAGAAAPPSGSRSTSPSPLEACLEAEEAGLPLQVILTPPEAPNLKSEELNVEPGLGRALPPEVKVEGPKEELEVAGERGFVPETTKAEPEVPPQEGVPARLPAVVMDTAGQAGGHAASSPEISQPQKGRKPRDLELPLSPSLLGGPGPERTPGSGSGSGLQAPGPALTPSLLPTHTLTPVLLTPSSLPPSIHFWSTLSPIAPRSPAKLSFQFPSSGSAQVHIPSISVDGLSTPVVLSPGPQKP
To be noted: protein: recombinant; tags: N-terminal GST; dsDNA, one strand shown. Summed up: as §1

For experiment [3], the target named is T3, GABPA (Homo sapiens, UniProt Q06546 1-454).
T3 sequence: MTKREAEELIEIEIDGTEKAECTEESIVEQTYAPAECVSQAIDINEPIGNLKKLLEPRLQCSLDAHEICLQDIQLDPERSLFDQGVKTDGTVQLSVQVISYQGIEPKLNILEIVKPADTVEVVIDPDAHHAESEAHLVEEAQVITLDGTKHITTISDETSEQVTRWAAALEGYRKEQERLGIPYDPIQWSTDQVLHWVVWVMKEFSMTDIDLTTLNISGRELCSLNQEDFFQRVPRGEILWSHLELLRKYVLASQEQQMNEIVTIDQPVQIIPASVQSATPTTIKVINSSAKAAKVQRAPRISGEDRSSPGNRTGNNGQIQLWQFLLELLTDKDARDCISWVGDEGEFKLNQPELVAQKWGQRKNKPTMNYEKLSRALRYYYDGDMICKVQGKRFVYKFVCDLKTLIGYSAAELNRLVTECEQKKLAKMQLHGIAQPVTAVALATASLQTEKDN
To be noted: protein: recombinant; tags: N-terminal GST; dsDNA, one strand shown. Summed up: as §1

Experiment [4] concerns the target T4, ERG (Homo sapiens, UniProt P11308 1-479).
T4 sequence: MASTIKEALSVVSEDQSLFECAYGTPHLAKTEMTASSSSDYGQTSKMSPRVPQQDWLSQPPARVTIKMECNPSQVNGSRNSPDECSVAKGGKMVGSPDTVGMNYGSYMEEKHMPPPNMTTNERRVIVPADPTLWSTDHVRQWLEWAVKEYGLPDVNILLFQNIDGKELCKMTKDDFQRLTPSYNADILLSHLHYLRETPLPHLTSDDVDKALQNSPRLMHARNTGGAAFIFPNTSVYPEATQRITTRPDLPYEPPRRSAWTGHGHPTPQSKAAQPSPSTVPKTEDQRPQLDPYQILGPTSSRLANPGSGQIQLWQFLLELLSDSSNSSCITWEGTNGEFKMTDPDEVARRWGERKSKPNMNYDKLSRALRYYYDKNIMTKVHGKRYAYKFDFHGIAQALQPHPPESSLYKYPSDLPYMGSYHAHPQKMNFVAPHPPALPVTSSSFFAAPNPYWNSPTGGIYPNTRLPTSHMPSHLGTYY
Conditions: protein: recombinant; tags: N-terminal GST; dsDNA, one strand shown. Summed up: as §1

Experiment [5] deals with ELF1 (Homo sapiens, UniProt P32519 1-619). To be noted: protein: recombinant; tags: N-terminal GST; dsDNA, one strand shown. A digest of the protocol:
as §1

Experiment [6] addresses T5, EHF (Homo sapiens, UniProt Q9NZC4 1-300).
T5 sequence: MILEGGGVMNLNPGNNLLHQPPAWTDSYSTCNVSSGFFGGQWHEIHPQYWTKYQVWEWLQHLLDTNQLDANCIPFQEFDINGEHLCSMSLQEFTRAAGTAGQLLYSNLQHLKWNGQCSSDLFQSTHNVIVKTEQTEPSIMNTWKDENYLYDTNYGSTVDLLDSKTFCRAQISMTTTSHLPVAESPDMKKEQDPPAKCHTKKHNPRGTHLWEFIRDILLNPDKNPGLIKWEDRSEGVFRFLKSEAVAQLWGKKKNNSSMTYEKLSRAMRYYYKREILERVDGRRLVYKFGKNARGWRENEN
To be noted: protein: recombinant; tags: N-terminal GST; dsDNA, one strand shown. A digest of the protocol: as §1

The target of experiment [7] is SPI1 (Homo sapiens, UniProt P17947 1-270). Conditions: protein: recombinant; tags: N-terminal GST; dsDNA, one strand shown. A digest of the protocol: as §1
In experiment [8] the target is SPIB (Homo sapiens, UniProt Q01892 1-262). To be noted: protein: recombinant; tags: N-terminal GST; dsDNA, one strand shown. A digest of the protocol:
as §1

Experiment [9] concerns the target T6, ELK3 (Homo sapiens, UniProt P41970 1-407).
T6 sequence: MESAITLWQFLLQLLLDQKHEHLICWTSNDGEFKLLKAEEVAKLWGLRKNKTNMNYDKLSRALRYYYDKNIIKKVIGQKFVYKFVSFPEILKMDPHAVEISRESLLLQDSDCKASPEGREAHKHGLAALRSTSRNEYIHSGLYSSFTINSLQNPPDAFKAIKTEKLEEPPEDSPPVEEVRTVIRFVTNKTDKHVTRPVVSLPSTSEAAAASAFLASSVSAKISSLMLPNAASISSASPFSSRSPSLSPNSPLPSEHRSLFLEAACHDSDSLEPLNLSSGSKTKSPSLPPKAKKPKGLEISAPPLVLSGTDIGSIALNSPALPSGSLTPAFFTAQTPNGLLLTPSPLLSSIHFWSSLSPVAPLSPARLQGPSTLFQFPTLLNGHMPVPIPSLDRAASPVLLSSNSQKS
To be noted: protein: recombinant; tags: N-terminal GST; dsDNA, one strand shown. Summed up: as §1

The target of experiment [10] is T7, FEV (Homo sapiens, UniProt Q99581 1-238).
T7 sequence: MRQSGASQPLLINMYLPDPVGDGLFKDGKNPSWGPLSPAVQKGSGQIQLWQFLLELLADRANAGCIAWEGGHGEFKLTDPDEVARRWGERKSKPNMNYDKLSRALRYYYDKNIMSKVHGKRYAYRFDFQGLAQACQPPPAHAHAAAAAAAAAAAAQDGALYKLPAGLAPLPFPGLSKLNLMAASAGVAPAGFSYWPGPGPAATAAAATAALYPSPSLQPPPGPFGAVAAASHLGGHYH
To be noted: protein: recombinant; tags: N-terminal GST; dsDNA, one strand shown. Summed up:
as §1

In experiment [11] the target is ETV5 (Homo sapiens, UniProt P41161 1-510). Conditions: protein: recombinant; tags: N-terminal GST; dsDNA, one strand shown. Summed up:
as §1

For experiment [12], the target named is HSF1 (Homo sapiens, UniProt Q00613 1-529). To be noted: protein: recombinant; tags: N-terminal GST; chain copies: 3; dsDNA, one strand shown. A digest of the protocol:
as §1

For experiment [13], the target named is T8, SPIC (Homo sapiens, UniProt Q8N5J4 1-248).
T8 sequence: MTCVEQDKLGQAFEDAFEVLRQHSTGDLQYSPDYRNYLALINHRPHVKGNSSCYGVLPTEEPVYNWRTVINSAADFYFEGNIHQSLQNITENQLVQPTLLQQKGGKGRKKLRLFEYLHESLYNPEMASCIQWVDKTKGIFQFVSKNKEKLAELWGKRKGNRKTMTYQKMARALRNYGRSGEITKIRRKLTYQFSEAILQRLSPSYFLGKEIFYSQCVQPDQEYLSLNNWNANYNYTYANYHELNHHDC
To be noted: protein: recombinant; tags: N-terminal GST; dsDNA, one strand shown. Summed up: as §1

In experiment [14] the target is ELF4 (Homo sapiens, UniProt Q99607 1-663). To be noted: protein: recombinant; tags: N-terminal GST; dsDNA, one strand shown. A digest of the protocol:
as §1

Experiment [15] deals with T9, ELK4 (Homo sapiens, UniProt P28324-2 1-405).
T9 sequence: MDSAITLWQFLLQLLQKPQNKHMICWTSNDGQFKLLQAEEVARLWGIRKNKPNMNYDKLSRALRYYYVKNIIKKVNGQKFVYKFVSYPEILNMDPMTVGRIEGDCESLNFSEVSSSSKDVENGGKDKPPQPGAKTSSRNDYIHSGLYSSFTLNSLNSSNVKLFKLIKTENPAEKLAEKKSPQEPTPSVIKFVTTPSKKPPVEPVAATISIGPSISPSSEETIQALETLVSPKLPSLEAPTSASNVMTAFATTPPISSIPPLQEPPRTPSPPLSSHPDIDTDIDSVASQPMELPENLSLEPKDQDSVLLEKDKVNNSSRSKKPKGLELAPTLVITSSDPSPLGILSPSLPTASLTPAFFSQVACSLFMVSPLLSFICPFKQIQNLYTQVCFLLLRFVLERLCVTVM
To be noted: protein: recombinant; tags: N-terminal GST; dsDNA, one strand shown. A digest of the protocol: as §1

Experiment [16] deals with T10, ETV2 (Homo sapiens, UniProt O00321 1-342).
T10 sequence: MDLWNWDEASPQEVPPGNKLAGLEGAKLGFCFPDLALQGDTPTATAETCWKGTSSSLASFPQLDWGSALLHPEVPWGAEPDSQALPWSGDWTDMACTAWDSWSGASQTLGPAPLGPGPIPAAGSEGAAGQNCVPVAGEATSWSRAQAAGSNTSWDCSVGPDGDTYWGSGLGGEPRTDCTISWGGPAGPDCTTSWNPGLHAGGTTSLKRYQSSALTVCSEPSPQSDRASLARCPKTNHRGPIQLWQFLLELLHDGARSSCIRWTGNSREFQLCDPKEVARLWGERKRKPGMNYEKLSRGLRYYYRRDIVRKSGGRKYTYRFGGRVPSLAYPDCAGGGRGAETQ
To be noted: protein: recombinant; tags: N-terminal GST; dsDNA, one strand shown. Summed up: as §1

Experiment [17] addresses ETV1 (Homo sapiens, UniProt P50549 1-477). Conditions: protein: recombinant; tags: N-terminal GST; dsDNA, one strand shown. A digest of the protocol: as §1

Chain of SPIB (Q01892 whole entry): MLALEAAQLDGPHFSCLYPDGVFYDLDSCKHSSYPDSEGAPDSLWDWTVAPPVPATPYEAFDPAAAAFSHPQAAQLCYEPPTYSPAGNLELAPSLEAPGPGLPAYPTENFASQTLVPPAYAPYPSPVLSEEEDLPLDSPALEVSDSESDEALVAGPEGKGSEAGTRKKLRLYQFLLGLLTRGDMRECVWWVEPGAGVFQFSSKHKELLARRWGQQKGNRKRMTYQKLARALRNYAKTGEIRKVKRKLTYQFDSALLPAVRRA
Chain of ETV5 (P41161 whole entry): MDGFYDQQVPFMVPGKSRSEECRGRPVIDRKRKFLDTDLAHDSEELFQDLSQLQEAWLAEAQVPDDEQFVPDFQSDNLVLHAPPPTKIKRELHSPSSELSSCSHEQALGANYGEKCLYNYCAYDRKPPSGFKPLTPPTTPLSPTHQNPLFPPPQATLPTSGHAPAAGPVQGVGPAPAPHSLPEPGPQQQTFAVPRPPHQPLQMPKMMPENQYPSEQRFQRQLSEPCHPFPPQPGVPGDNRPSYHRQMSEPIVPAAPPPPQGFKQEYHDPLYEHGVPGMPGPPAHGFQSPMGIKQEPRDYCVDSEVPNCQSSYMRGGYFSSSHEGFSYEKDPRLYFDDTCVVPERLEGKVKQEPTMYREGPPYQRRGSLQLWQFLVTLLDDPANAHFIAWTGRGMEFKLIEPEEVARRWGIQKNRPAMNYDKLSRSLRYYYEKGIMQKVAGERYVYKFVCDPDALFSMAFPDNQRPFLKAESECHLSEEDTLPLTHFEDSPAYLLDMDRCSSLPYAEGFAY
Chain of ETV1 (P50549 whole entry): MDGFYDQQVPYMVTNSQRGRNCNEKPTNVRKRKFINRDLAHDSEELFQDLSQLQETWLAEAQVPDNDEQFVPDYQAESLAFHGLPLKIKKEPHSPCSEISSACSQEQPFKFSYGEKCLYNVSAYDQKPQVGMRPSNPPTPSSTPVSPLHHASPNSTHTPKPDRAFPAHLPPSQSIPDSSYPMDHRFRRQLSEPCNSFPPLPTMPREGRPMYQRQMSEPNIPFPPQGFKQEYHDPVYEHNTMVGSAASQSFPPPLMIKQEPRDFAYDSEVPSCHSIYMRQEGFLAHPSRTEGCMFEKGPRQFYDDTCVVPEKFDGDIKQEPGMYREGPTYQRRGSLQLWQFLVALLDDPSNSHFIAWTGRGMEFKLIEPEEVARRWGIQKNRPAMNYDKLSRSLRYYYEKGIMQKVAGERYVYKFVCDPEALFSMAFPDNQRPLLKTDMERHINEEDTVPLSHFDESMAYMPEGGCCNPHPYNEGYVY
Chain of HSF1 (Q00613 whole entry): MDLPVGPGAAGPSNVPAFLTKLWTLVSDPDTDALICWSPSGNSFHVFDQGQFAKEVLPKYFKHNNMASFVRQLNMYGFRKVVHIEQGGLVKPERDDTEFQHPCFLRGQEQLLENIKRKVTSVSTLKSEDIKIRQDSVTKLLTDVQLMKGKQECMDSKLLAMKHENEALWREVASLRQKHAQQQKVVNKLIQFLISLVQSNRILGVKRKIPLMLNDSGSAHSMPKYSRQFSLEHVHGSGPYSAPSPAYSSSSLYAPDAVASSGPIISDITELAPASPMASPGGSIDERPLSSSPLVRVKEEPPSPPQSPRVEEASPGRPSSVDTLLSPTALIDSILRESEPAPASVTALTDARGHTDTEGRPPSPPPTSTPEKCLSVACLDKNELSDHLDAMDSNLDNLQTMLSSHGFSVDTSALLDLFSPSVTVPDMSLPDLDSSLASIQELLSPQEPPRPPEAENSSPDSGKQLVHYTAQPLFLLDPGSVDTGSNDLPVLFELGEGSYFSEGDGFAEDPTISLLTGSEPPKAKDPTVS
Chain of ELF4 (Q99607 whole entry): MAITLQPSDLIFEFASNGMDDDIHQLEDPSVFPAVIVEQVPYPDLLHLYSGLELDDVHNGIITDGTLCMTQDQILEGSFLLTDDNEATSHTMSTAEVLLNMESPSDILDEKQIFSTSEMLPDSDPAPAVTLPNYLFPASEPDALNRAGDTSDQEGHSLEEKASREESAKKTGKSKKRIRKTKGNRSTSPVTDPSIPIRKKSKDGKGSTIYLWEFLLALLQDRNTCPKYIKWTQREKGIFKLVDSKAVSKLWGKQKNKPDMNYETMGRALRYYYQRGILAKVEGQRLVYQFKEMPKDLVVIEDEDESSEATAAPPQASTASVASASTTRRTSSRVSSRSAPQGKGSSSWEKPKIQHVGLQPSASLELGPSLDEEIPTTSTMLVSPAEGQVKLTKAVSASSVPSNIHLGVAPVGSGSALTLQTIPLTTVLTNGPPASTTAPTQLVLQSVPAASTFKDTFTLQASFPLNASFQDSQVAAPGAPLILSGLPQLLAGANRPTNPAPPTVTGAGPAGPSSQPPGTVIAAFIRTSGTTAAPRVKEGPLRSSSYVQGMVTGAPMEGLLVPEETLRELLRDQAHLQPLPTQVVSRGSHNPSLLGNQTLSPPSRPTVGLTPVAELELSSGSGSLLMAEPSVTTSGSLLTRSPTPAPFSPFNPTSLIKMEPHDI
Chain of ELF1 (P32519 whole entry): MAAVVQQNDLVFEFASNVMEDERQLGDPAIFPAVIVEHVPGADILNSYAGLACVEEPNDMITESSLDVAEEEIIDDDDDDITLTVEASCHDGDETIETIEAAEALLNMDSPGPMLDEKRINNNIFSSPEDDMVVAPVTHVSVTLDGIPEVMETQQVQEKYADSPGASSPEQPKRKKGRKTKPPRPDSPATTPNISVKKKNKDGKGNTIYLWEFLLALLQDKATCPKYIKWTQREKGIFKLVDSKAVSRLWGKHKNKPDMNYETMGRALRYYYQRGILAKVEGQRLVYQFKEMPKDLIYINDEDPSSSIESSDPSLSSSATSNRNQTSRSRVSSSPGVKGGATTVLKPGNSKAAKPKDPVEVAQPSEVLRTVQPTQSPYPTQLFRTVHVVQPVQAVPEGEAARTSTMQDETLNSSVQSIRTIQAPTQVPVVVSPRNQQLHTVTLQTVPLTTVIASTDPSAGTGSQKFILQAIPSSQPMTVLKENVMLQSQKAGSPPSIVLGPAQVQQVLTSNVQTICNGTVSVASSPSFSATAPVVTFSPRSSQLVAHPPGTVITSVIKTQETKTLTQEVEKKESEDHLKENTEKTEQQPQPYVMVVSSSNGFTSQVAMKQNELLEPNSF

With CACTCG, the binding signal in experiment [1] was 1.1 fold enrichment (6-mer frequency, TF over GST control); in experiment [2], 1.26 fold enrichment (6-mer frequency, TF over GST control); in [3], 1.08 fold enrichment (6-mer frequency, TF over GST control); in experiment [4] it was 1.15 fold enrichment (6-mer frequency, TF over GST control); in experiment [5], 1.2 fold enrichment (6-mer frequency, TF over GST control); in experiment [6], 1.18 fold enrichment (6-mer frequency, TF over GST control). In addition, the binding signal is 1.01 fold enrichment (6-mer frequency, TF over GST control) in [7]; 1.18 fold enrichment (6-mer frequency, TF over GST control) in experiment [8]; 1.2 fold enrichment (6-mer frequency, TF over GST control) in experiment [9]; 1.22 fold enrichment (6-mer frequency, TF over GST control) in experiment [10]; 1.13 fold enrichment (6-mer frequency, TF over GST control) in experiment [11]; 1.16 fold enrichment (6-mer frequency, TF over GST control) in [12]. Moreover, the binding signal in experiment [13] is 1.08 fold enrichment (6-mer frequency, TF over GST control); in [14] it was 1.2 fold enrichment (6-mer frequency, TF over GST control); in experiment [15], 1.24 fold enrichment (6-mer frequency, TF over GST control); in experiment [16] it was 1.2 fold enrichment (6-mer frequency, TF over GST control); in experiment [17] it was 1.09 fold enrichment (6-mer frequency, TF over GST control).
